Measured values as given in the supplement of paper PMC6555819.

Tests used:
Assay in all cases: PBM binding z-score (relative to random genomic background probes); higher = stronger binding; sequences stand for … in GC…GCGATTGACAGCGTAGAATGAAGG
[1] = tested on: PPARg:RXRa DBDmut IVT, anti-RXR (DBD mutation: RXRa K156A/R161A, NR concentration 270 nM, RXRa partner concentration 90 nM)
How it was run: (§1)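 Ligand-free nuclear receptor dimers were bound for 1 h to custom Agilent 4×180K protein-binding microarrays. Detection used antibodies against each partner (one per run). Binding z-scores rest on regression-normalized fluorescence, with random background probes as the reference.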

[2] = tested on: PPARg:RXRa IVT, anti-PPARg (NR concentration 270 nM, RXRa partner concentration 90 nM)
How it was run: as §1

[3] = tested on: PPARg DBDmut:RXRa IVT, anti-PPARg (DBD mutation: PPARg1 K132A/R137A, NR concentration 270 nM, RXRa partner concentration 90 nM)
How it was run: as §1

[4] = tested on: PPARg DBDmut IVT, anti-PPARg (DBD mutation: PPARg1 K132A/R137A, NR concentration 270 nM)
How it was run: as §1

[5] = tested on: PPARg homodimer (NR concentration 180 nM)
How it was run: as §1

[6] = tested on: PXR:RXRa (NR concentration 270 nM, RXRa partner concentration 90 nM)
How it was run: as §1

[7] = tested on: PXR homodimer (NR concentration 270 nM)
How it was run: as §1

[8] = tested on: RARa:RXR (NR concentration 270 nM, RXRa partner concentration 90 nM)
How it was run: as §1

[9] = tested on: RARa homodimer (NR concentration 270 nM)
How it was run: as §1

[10] = tested on: RARb:RXRa (NR concentration 270 nM, RXRa partner concentration 90 nM)
How it was run: as §1

[11] = tested on: RARb homodimer (NR concentration 270 nM)
How it was run: as §1

[12] = tested on: RARg:RXRa (NR concentration 270 nM, RXRa partner concentration 90 nM)
How it was run: as §1

[13] = tested on: RARg homodimer (NR concentration 270 nM)
How it was run: as §1

[14] = tested on: RXRa DBDmut IVT, anti-RXR (DBD mutation: RXRa K156A/R161A, NR concentration 90 nM)
How it was run: as §1

[15] = tested on: RXRa homodimer (NR concentration 180 nM)
How it was run: as §1

[16] = tested on: THRa:RXRa (NR concentration 90 nM, RXRa partner concentration 90 nM)
How it was run: as §1

[17] = tested on: THRa homodimer (NR concentration 90 nM)
How it was run: as §1

[18] = tested on: VDR homodimer (NR concentration 270 nM)
How it was run: as §1

| Sequence | PBM binding z-score [1] | PBM binding z-score [2] | PBM binding z-score [3] | PBM binding z-score [4] | PBM binding z-score [5] | PBM binding z-score [6] | PBM binding z-score [7] | PBM binding z-score [8] | PBM binding z-score [9] | PBM binding z-score [10] | PBM binding z-score [11] | PBM binding z-score [12] | PBM binding z-score [13] | PBM binding z-score [14] | PBM binding z-score [15] | PBM binding z-score [16] | PBM binding z-score [17] | PBM binding z-score [18] |
| --- | --- | --- | --- | --- | --- | --- | --- | --- | --- | --- | --- | --- | --- | --- | --- | --- | --- | --- |
| CAGCCTAGGTCAGCGCCAGTATAGGAGGAACGTT | 1.84 | 1.37 | -1.15 | -0.469 | 0.899 | 0.373 | -0.685 | 1.15 | -0.632 | 3.71 | 2.6 | 2.85 | 4.04 | 0.449 | 1.55 | 2.05 | 0.498 | -0.621 |
| ATCTCTAGGTAAAGTTAGTTCAGTGAATGCAAAT | 2.54 | 2.3 | 1.03 | 0.811 | 1.08 | 1.65 | 1.25 | 1.12 | 0.947 | 0.74 | 0.802 | 0.673 | 0.531 | 0.563 | 0.331 | 1.94 | 0.737 | 1.35 |
| TCATATAGGTAAACAGGTGAACGTCCGTAAGTTA | 5.34 | 5.19 | 1.47 | 1 | 1.69 | 1.09 | 0.569 | 1.4 | 1.29 | 0.977 | 0.948 | 0.887 | 0.712 | 1.31 | 1.28 | 1.12 | 0.353 | 0.243 |
| TCTTGTAGATCAACAGGAGGTTAGGAAAGATCGA | 1.53 | 0.599 | 0.272 | 0.48 | -0.426 | 0.183 | -0.275 | 0.125 | 0.162 | 0.117 | 0.164 | 0.361 | 0.196 | 0.233 | 0.348 | 0.437 | -0.828 | -0.458 |
| CCTTACAGGTCACTCCAGGTTATAGCATCGGAGT | 4.37 | 4.23 | 0.516 | 0.777 | 2.41 | 4.74 | 0.873 | 3.71 | 1.13 | 4.61 | 3.76 | 4.74 | 4.71 | 2.2 | 4.35 | 5.15 | 1.32 | 2.04 |
| CCTCGGAGGACAACAAGAGGTCAGAGCTGCCAGA | -0.155 | 0.669 | -1.24 | -1.03 | 1.86 | 3.04 | 0.241 | 3.4 | 0.861 | 3.18 | 3.8 | 4.13 | 3.8 | 0.726 | 2.93 | 2.86 | 0.992 | 1.54 |
| GCTAGTTGGTAAGTAAAAGGTCACACACCGGTCG | 0.354 | 3.04 | -0.0152 | 0.693 | 5.08 | 5.18 | 1.13 | 6.32 | 2.74 | 4.08 | 5.2 | 4.96 | 4.06 | 0.677 | 4.99 | 3.48 | 1.73 | 1.63 |
| TTACCAAGGTGAAGGTTGTTGATCCCTCTGTAGA | 1.42 | 2.94 | 0.413 | -0.108 | 0.542 | 0.665 | -0.348 | 0.887 | -0.403 | 1.58 | 1.02 | 0.564 | 0.48 | -0.157 | 0.836 | 2.06 | 0.718 | -0.156 |
| CTACCAAGGTAAACAAGGTCGTTGATTACTATTC | 1.19 | 0.986 | -0.194 | 0.206 | 0.169 | 2.25 | 1.6 | 1.75 | 0.382 | 0.851 | 1.18 | 0.545 | 0.535 | 1.34 | 1.06 | 3.2 | 1.5 | 2.04 |
| AACTCTAGGTAAAGTTCAGTGAAAGATCGATAGA | 2.44 | 2.21 | 0.224 | 0.266 | 0.953 | 1.71 | 1.53 | 1.14 | 0.544 | 2.73 | 2.3 | 1.97 | 2.32 | 1.44 | 1.19 | 0.938 | -0.396 | 1.64 |
| ATGTGTAGGTTATCGGGTCATTCAGTTTGCGCAT | 4.63 | 5.37 | 1.53 | 2.39 | 3.67 | 4.09 | 9.38 | 4.11 | 2.56 | 2.75 | 3.35 | 3.59 | 2.67 | 1.75 | 3.57 | 3.57 | 3.71 | 3.91 |
| TCATATAAGTAAATGCTAGGTGAAAGTCCGATCT | 3.04 | 0.569 | 0.642 | 0.691 | 1.1 | 0.626 | 0.422 | 0.789 | 1.78 | 0.428 | 0.289 | 0.478 | 0.348 | 2 | 0.855 | 0.92 | 0.526 | 0.559 |
| TCTAGCTGGCCAGAGGGTCACTCAAGAGGTACGG | 0.731 | -0.216 | -1.57 | -1.05 | 0.244 | 1.38 | -0.401 | 1.83 | -0.851 | 1.73 | 2.27 | 2.07 | 1.43 | -0.123 | 2.18 | 1.48 | -0.56 | 0.32 |
| GATACAGGGTCAGCTGGAGGCCAGAGTATGGAAA | 1.09 | 2.28 | -0.601 | -0.834 | 2.9 | 3.53 | -0.0691 | 5.12 | 0.139 | 4.3 | 3.23 | 6.73 | 5.23 | 1.38 | 4.35 | 3.16 | 0.136 | 0.57 |
